From the supplement of paper PMC12339681
Counter-ions that a name gives are not always drawn.

These compounds were tested on PBMC-derived induced microglia-like cells (piMGLC) (assay: synaptosome phagocytic index relative to DMSO control (fraction of DMSO); higher = more phagocytosis). Conditions: concentration: 10 uM (2 uM for compounds listed in Table S2); pretreatment time: 24 h; assay time: 3 h.

| SMILES | synaptosome phagocytic index |
| --- | --- |
| CN(C)CCc1c[nH]c2ccc(Cn3cncn3)cc12 [Rizatriptan_(benzoate)] | 1.11 |
| CCCN[C@H]1CCc2nc(N)sc2C1 [Pramipexole_(dihydrochloride)] | 0.906 |
| N[C@@H]1CONC1=O [D-Cycloserine] | 0.834 |
| CS(=O)(=O)CCNCc1ccc(-c2ccc3ncnc(Nc4ccc(OCc5cccc(F)c5)c(Cl)c4)c3c2)o1 [Lapatinib] | 0.0755 |
| CS(=O)(=O)CCNCc1ccc(-c2ccc3ncnc(Nc4ccc(OCc5cccc(F)c5)c(Cl)c4)c3c2)o1 [Lapatinib_(ditosylate)] | 0.126 |
| CCN(CC)C(=O)C1(c2ccccc2)CC1CN (configuration not stated) [Milnacipran_(hydrochloride)] | 1.35 |
| CCc1cc2c(cc1N1CCC(N3CCOCC3)CC1)C(C)(C)c1[nH]c3cc(C#N)ccc3c1C2=O [Alectinib] | 0.538 |
| Clc1cccc(Cl)c1NC1=NCCN1 [Clonidine_(hydrochloride)] | 0.898 |
| Nc1nc2[nH]cc(CCc3ccc(C(=O)N[C@@H](CCC(=O)O)C(=O)O)cc3)c2c(=O)[nH]1 [Pemetrexed_(disodium_hemipenta_hydrate)] | 1.03 |
| CN1C(C(=O)Nc2ccccn2)=C(O)c2ccccc2S1(=O)=O [Piroxicam] | 0.661 |
| CCCCCCCCCC(=O)OCCN1CCN(CCCN2c3ccccc3Sc3ccc(C(F)(F)F)cc32)CC1 [Fluphenazine_decanoate] | 1.03 |
| COc1cccc2c1C(=O)c1c(O)c3c(c(O)c1C2=O)C[C@@](O)(C(=O)CO)C[C@@H]3O[C@H]1C[C@H](N)[C@@H](O)[C@H](C)O1 [Epirubicin_(hydrochloride)] | 0.904 |
| NC1=N[C@@]2(c3cc(NC(=O)c4ccc(F)cn4)ccc3F)COC[C@H]2CS1 | 1.35 |
| C[C@@H](O[C@H]1OCCN(Cc2n[nH]c(=O)[nH]2)[C@H]1c1ccc(F)cc1)c1cc(C(F)(F)F)cc(C(F)(F)F)c1 [Aprepitant] | 1.02 |
| C[C@@H](C(=O)O)c1ccc(-c2ccccc2)c(F)c1 [Tarenflurbil] | 1.11 |
| OC1(CN2CCC(COc3noc4cccc(O[C@@H]5CCOC5)c34)CC2)CCOCC1 | 0.793 |
| CC(C)n1c(=O)n(C)c2cnc3cc(F)c(-c4ccc(OCCCN5CCCCC5)nc4)cc3c21 | 0.706 |
| CCC1(C)CC(=O)NC1=O (configuration not stated) [Ethosuximide] | 0.869 |
| NC(=O)c1cccc(-c2cccc(OC(=O)NC3CCCCC3)c2)c1 | 0.86 |

| SMILES | synaptosome phagocytic index |
| --- | --- |
| CC(C)Cc1ccc([C@@H](C)C(=O)O)cc1 [(R)-(-)-Ibuprofen] | 1.31 |
| Cc1ccsc1C(=CCCN1CCC[C@@H](C(=O)O)C1)c1sccc1C [Tiagabine_(hydrochloride)] | 1.28 |
| CC(=O)N[C@@H](CS)C(=O)O [Acetylcysteine] | 0.86 |
| O=C(c1ccccc1)c1ccc2n1CCC2C(=O)O (configuration not stated) [Ketorolac_(tromethamine_salt)] | 0.874 |
| COc1cc2c(N3CCN(C(=O)Nc4ccc(OC(C)C)cc4)CC3)ncnc2cc1OCCCN1CCCCC1 [Tandutinib_(hydrochloride)] | 0.778 |
| CN(Cc1cnc2nc(N)nc(N)c2n1)c1ccc(C(=O)N[C@@H](CCC(=O)O)C(=O)O)cc1 [Methotrexate] | 1.02 |
| N#Cc1ccc(Cn2ccc(NC(=O)Cc3ccc(C4(C(F)(F)F)CC4)cc3)n2)nc1 | 1.06 |
| Cc1nc(-c2cccnc2)sc1C(=O)Nc1ccccc1-c1cn2c(CN3CCOCC3)csc2n1 | 0.157 |
| OC(Cn1cncn1)(Cn1cncn1)c1ccc(F)cc1F [Fluconazole] | 0.902 |
| Cc1cc(NS(=O)(=O)c2ccc(N)cc2)no1 [Sulfamethoxazole] | 1.17 |
| CC(=O)[C@H]1CC[C@H]2[C@@H]3CCC4=CC(=O)CC[C@]4(C)[C@H]3CC[C@]12C [Progesterone] | 0.761 |
| CCCCN1CCCCC1C(=O)Nc1c(C)cccc1C (configuration not stated) [Bupivacaine_(hydrochloride)] | 0.836 |
| COc1cc2/c(=N/c3ccc(Br)cc3F)nc[nH]c2cc1OCC1CCN(C)CC1 [Vandetanib] | 0.248 |
| COc1ccc2c3c1O[C@H]1C[C@@H](O)C=C[C@@]31CCN(C)C2 [Galanthamine] | 0.617 |
| CC(=O)[C@H]1CC[C@H]2[C@@H]3CC=C4C[C@@H](OS(=O)(=O)O)CC[C@]4(C)[C@H]3CC[C@]12C [Pregnenolone_monosulfate] | 0.895 |
| Nc1cccc2c1CN(C1CCC(=O)NC1=O)C2=O (configuration not stated) [Lenalidomide] | 1.11 |
| Cc1cc(-c2nncc3c(C(C)(C)C)c(OCc4ncnn4C)nn23)no1 | 0.814 |
| C[N+]1([O-])CCN(C2=Nc3cc(Cl)ccc3Nc3ccccc32)CC1 [Clozapine_N-oxide_(dihydrochloride)] | 0.606 |
